Rows were chosen to be rich in hits. Some 2.4% of all compounds tested hit in one or more screens of this group.
aSyn rescue – qHTS of alpha-syn Inhibitors | Yeast expressing alpha-synuclein, growth rescue, BacTiter-Glo, 24 h | Potency, µM (doses to about 46.1 µM), without a hit: at the highest dose growth rescue (activation), usual class: activators | hit rate 0.14% among 370,000; note: % of control where 0% means no effect; nearly all actives have a fitted effect of over 65% in size
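Readout is rescue of growth in alpha-synuclein-expressing yeast, so inhibitors of toxicity appear as activators. Growth after 24 hr at 30 deg C in galactose medium is quantified by luminescence.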
TDP-43 yeast inh – qHTS of TDP-43 Inhibitors; TDP-43 expressing yeast growth rescue, BacTiter-Glo, 24 h; Potency, µM (highest dose often 46.1 µM), inactives show at the top dose growth rescue (activation), most hits filed as activators; hit rate 1.8% among 410,000; AID 652104, 2013; note: % of control where 0% means no effect; nearly all actives have a fitted effect of over 50% in size
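Readout is BacTiter-Glo luminescence of cell growth, so inhibitors register as activators. TDP-43-expressing yeast at OD600=0.02 in galactose medium, after raffinose pregrowth to mid-log, were incubated with compound for 24 hr at 30 deg C.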
Mito fusion act – qHTS Assay for Small Molecule Inhibitors of Mitochondrial Division or Activators of Mitochondrial Fusion; Potency, µM (top dose mostly 46.1 µM), without a hit: at the highest dose growth rescue (activation), most hits filed as activators; S. cerevisiae fusion-defective mutant growth rescue, CellTiterGlo 48 h; hit rate 0.23% among 320,000; note: % of control where 0% means no effect; nearly all actives have a fitted effect of over 45% in size
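Temperature-sensitive fusion-defective S. cerevisiae (e.g. fzo1-1, mgm1-5) were grown with compound in YPEG medium (3% ethanol, 3% glycerol) for 48 hours at 37C. Growth rescue was measured as viability by CellTiterGlo luminescence after 10 minutes at ambient.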
Abeta rescue – qHTS for compounds that reverse cellular toxicity of Amyloid beta (A-beta) peptide in yeast: Primary Screen | Potency, µM (highest dose often 46.1 µM), most hits filed as activators | hit rate 0.063% among 410,000 | AID 1347071, 2019 | yeast expressing A-beta42, growth rescue, OD600, 48 h; response scale: 0% DMSO, 100% iron-clioquinol control; note: nearly all actives have a fitted effect of over 55% in size
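Yeast A-beta toxicity model in growth medium with pinned compounds, 48 h at 30 C; growth read as absorbance at 600 nm. Normalized to FeCl3/clioquinol equimolar mix (positive) and DMSO (negative).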
A-T KAP1 phos – qHTS Assay for Identifying a Potential Treatment of Ataxia-Telangiectasia | F2112 A-T fibroblasts, KAP-1 phosphorylation AlphaLISA; neocarzinostatin DNA damage 30 min before lysis | Potency, µM (top dose mostly 57.5 µM), inactives show at the highest dose activation, hits mostly activators | hit rate 0.19% among 320,000; note: % of control where 0% means no effect; nearly all actives have a fitted effect of over 45% in size
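ATM-like activity read as KAP-1 phosphorylation via AlphaLISA donor/acceptor antibody pairs after lysis and 6 hr at 25C. Cells were ATM-null patient fibroblasts (F2112, hTERT), dosed 60 min, then exposed to the DSB inducer NCS for 30 min.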
FUS suppressor – qHTS for Suppressors of FUS Proteinopathy: Primary screen using FUS-linked yeast assay | hit rate 0.24% among 390,000 | S. cerevisiae FUS-expressing, growth rescue, OD600, 24 h | Potency, µM (doses to about 76.6 µM), hits mostly activators;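 note: plate controls were DMSO vehicle for no effect and reference control for full effect; nearly all actives have a fitted effect of over 55% in size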
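Yeast expressing FUS under galactose induction, OD 0.005 in 2% galactose medium; compounds in a dilution series, 24 h at 30C. Growth rescue by absorbance at 600 nm; CP55940 positive control, DMSO negative.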
Active calls of the source: *; i = inactive; ? = inconclusive; / = no result given. Calls come from the whole dose curve; as a rule, active = well fitted curve in the direction sought with a large enough effect; inconclusive = small, poorly fitted or top-dose-only effect, or another doubt; inactive = no such curve, though single readings can be large; an effect the other way counts as inactive or inconclusive. Potency is the fitted concentration of half-maximal effect.

SMILES	aSyn rescue	TDP-43 yeast inh	Mito fusion act	Abeta rescue	A-T KAP1 phos	FUS suppressor
CC(C)c1ccc(S(=O)(=O)c2nnn3c2nc(N2CCOCC2)c2sccc23)cc1	/	-9%	/	i	/	i
CCOC(=O)c1c(-c2ccccc2)csc1NC(=O)CCN1CCOCC1	3%	-1%	11µM*	i	12%	/
C=CCn1c(C)cc(C(=O)CSc2nc3ccccc3c(=O)[nH]2)c1C	2%	10µM*	-20%	i	0%	i
CCOC(=O)N(O)c1ccc(C=Cc2ccccc2)cc1	-2%	14µM*	/	i	/	/
CC(C)NC(=O)NC(=O)CSc1nnc(COc2ccccc2Cl)o1	8%	17%	-5%	i	1%	i
O=C(O)COc1ccccc1C1Nc2ccccc2-c2nnc(SCc3ccc(Cl)cc3)nc2O1 (stereo not drawn)	/	0%	/	i	/	i
c1ccc(Oc2ncnc3sccc23)cc1	-1%	11µM*	-5%	i	3%	i
O=C(N/N=C/c1ccccn1)c1sc2ccccc2c1Cl	3.2µM*	?	1%	?	9%	i
Cc1cccc(CCNC(=O)CN(c2ccc(C(C)C)cc2)S(=O)(=O)c2c(C)nn(C)c2C)c1	/	15%	/	i	/	i
Clc1ccc2c(c1)-c1c(cnc3cc(-c4ccccc4)nn13)CO2	/	21%	/	i	/	i
S=C(NCCCc1ccccc1)Nc1ccc(Cl)cc1	-67%	12%	-7%	i	7%	/
Cc1c(Cl)cccc1NC(=S)NC1CCCC1	-5%	20µM*	-18%	?	2%	i
Cc1ccccc1OCC(=O)NNC(=S)NC(=O)c1ccco1	?	7.1µM*	-24%	?	-2%	i
Cc1c(CC(=O)NCc2ccccc2)c(=O)oc2c(C)c(O)ccc12	/	16%	/	i	/	i
COc1cc(OC)cc(C(=O)Nc2sc3c(c2C(N)=O)CCC3)c1	3.5µM*	-12%	-1%	i	1%	i
COCCOC(=O)N1CCN(/[N+]([O-])=N/Oc2ccc([N+](=O)[O-])cc2[N+](=O)[O-])CC1	-74%	/	/	/	/	/
Cc1cccc(NC(=O)C2CCN(S(=O)(=O)c3c(C)c(C)cc(C)c3C)CC2)n1	27%	28%	20µM*	i	-4%	?
O=C(c1ccco1)N1CCN(S(=O)(=O)c2cc(Cl)ccc2Cl)CC1	13%	18µM*	2%	i	5%	i
CCOc1ccc(NC(=O)c2sc(-n3nc(C)c(CCC(C)C)c3C)nc2C)cc1	/	9%	/	i	/	i
CCCS(=O)(=O)c1c(S(=O)(=O)CCC)c2cc(C(C)(C)C)ccn2c1C(=O)c1ccc(C)cc1	/	2%	/	i	/	i
Cc1ccc(S(=O)(=O)NCCc2csc(-c3ccc(Cl)cc3)n2)cc1	/	20µM*	/	?	/	i
CCOC(=O)Nc1cccc(C(=O)O)c1	0%	-6%	-1%	i	1%	i
COc1ccc(C(=O)Nc2nc(-c3cccs3)cs2)cc1	-34%	0%	?	i	/	/
Fc1ccc(NCc2nnc(SCc3ccccc3)o2)cc1	4%	?	23%	i	4%	i
O=C(Nc1cc(Cl)ccc1Oc1ccccc1)c1ccccc1F	-12%	-8%	-5%	i	20%	/
SMILES	aSyn rescue	TDP-43 yeast inh	Mito fusion act	Abeta rescue	A-T KAP1 phos	FUS suppressor
O=C(Cc1cccs1)NNC(=S)NCc1ccc(Cl)cc1	-6%	4%	-1%	i	1%	i
OC[C@@H]1[C@@H](c2ccccc2)C(c2ccccc2)=NN1c1ccccc1	?	13µM*	/	?	19%	i
CC(C)=CCC/C(C)=C/CC/C(C)=C/CCC1(C)CCc2cc(O)ccc2O1 (stereo not drawn)	-8%	/	/	/	/	/
COc1ccccc1CNC(=O)c1ccc2nc(N3CCOCC3)sc2c1	0%	22µM*	0%	i	15%	i
CCn1c(=S)[nH]c2cc(Cl)ccc21	5%	-10%	-4%	13µM*	-3%	i
Oc1ccccc1-c1nc(NCC2CCCO2)c2ccccc2n1 (stereo not drawn)	-9%	11µM*	30%	i	22%	i
N#C/C(=C\c1cccnc1)c1ccc([N+](=O)[O-])cc1	3%	11µM*	7%	i	-4%	i
O=C(Cn1ncn2nc(-c3cccs3)cc2c1=O)NCc1ccccc1Cl	/	13%	/	i	/	i
O=C(Nc1nccs1)Oc1ccccc1	-1%	8%	2%	i	7%	i
S=c1[nH]nc(COc2ccc(Cl)cc2)n1Cc1ccco1	5%	?	0%	13µM*	-1%	i
CC(C)(C)CC(C)(C)c1ccc(OCC(=O)N/N=C/c2ccc(S(=O)(=O)O)o2)cc1	6%	15%	?	i	0%	i
c1ccc(Sc2nc(N3CCCCC3)nc(N3CCCCC3)n2)nc1	-1%	16µM*	23%	i	/	i
Fc1cccc(Cl)c1CNC(c1ccccc1)c1ccccc1	-23%	-17%	2%	i	32µM*	i
CCn1nc(C)c(CCN(C)C(=O)Nc2cc(Cl)ccc2C)c1C	/	29%	/	i	/	i
CC(C(=O)NCc1ccc2c(c1)OCO2)N1c2cccc3cccc(c23)S1(=O)=O (stereo not drawn)	0%	13µM*	0%	i	8%	i
O=C(Nc1cccc(Cl)c1)C1CCN(c2nc3ccccc3nc2C(F)(F)F)CC1	/	8%	/	i	/	i
Cc1ccc(C)c(Cn2c(-c3cccs3)nc3ccccc32)c1	/	20µM*	/	i	/	i
COc1ccc(OC(=O)c2c(C)nn(-c3ccccc3)c2C)cc1	-20%	22µM*	8%	i	6%	i
COc1ccc(CCNC(=O)C(=O)NCC(c2ccco2)S(=O)(=O)c2ccc(F)cc2)cc1 (stereo not drawn)	/	14%	/	i	/	i

Bioassay records (PubChem)
